# PubChem BioAssay (NCI)
# About 83,000 compounds went through this panel and 20% of them were active in at least one assay; those are over-represented in the sample as a whole.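 How to read the values: 0–100, growth inhibition (40 = 60% inhibited); 0, no net growth; -100 to 0, cell death (-40 = 40% of starting cells died; -100 = all dead).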 Values without a mark were called inactive. Active and inactive are the calls of the source. The calls were made as follows: active = growth percent below 10; inactive = the rest.
# How the values were obtained:
# Test in all cases: NCI-60 one-dose screen, 48 h (100 = growth as untreated, 0 = no growth, -100 = all killed)
# Settings in all cases: 10 µM unless noted
# HCT-15 colon = system: HCT-15 colon
# HT29 colon = system: HT29 colon
# SNB-75 CNS = system: SNB-75 CNS
# SNB-19 CNS = system: SNB-19 CNS
# U251 CNS = system: U251 CNS
# PC-3 prostate = system: PC-3 prostate
# SK-MEL-5 melanoma = system: SK-MEL-5 melanoma
# UACC-62 melanoma = system: UACC-62 melanoma
# LOX IMVI melanoma = system: LOX IMVI melanoma
# SK-MEL-28 melanoma = system: SK-MEL-28 melanoma
Structure (SMILES),growth (HCT-15 colon),growth (HT29 colon),growth (SNB-75 CNS),growth (SNB-19 CNS),growth (U251 CNS),growth (PC-3 prostate),growth (SK-MEL-5 melanoma),growth (UACC-62 melanoma),growth (LOX IMVI melanoma),growth (SK-MEL-28 melanoma)
O=C1CS/C(=N/c2nnc(-c3ccc(O)cc3)s2)N1,101%,103%,111%,108%,101%,99.5%,102%,108%,92.2%,110%
C=C(C)[C@@H]1CC[C@]2(C(=O)OCCOCCOCC[P+](c3ccccc3)(c3ccccc3)c3ccccc3)CC[C@]3(C)[C@H](CC[C@@H]4[C@@]5(C)CC[C@H](C)C(C)(C)[C@@H]5CC[C@]43C)[C@@H]12,-86.7% (active),-81.6% (active),-90% (active),-72.2% (active),-83.5% (active),-84.9% (active),-98% (active),-77.8% (active),-86.3% (active),-80% (active)
NC(N)=NC(N)=Nc1cc2ccccc2c2ccccc12,57.8%,12.6%,57.7%,35.8%,33.8%,24.4%,45.6%,43.6%,16.5%,55.9%
CCCCCCCc1n(Cc2ccc3ccccc3c2)c2ccccc2[n+]1Cc1ccc2ccccc2c1,-80% (active),-84.3% (active),-86.8% (active),-77.9% (active),-79.8% (active),-88.7% (active),-92.8% (active),-89.6% (active),-75.1% (active),-85.4% (active)
CC(=O)Oc1ccc(O)cc1,104%,87.3%,91.1%,96.2%,101%,87.1%,96.7%,86.6%,94.4%,104%
COC(=O)c1cncc(C(=O)Nc2ccc(-n3cnc4ccccc43)cc2)c1,100%,96.5%,117%,99.1%,91.4%,92.1%,93.9%,93.4%,96.4%,103%
Cc1c(C(=O)Nc2nc3ccccc3[nH]2)cnn1-c1ccccn1,104%,66%,104%,101%,97.4%,93.1%,99.9%,107%,104%,112%
NC(=O)CN1C(=O)c2ccccc2C1=O,100%,102%,86.4%,98.4%,103%,99.5%,99.2%,95.7%,103%,106%
O=c1[nH]c2ccccc2cc1-c1nc2ccncc2[nH]1,85.9%,84.5%,58.3%,82.5%,83.7%,74%,86.7%,80.3%,82.1%,95.7%
COc1cc2cc(c1Cl)N(C)C(=O)C[C@H](OC(=O)[C@H](C)N(C)C(=O)CCS)C[C@]1(C)O[C@H]1[C@H](C)[C@@H]1C[C@@](O)(NC(=O)O1)[C@H](OC)/C=C/C=C(\C)C2,11.2%,0.342% (active),21%,34%,10.2%,22%,-33.1% (active),36.8%,13.6%,57.2%
C=C(C)[C@@H]1CC[C@]2(C(=O)O)CC[C@]3(C)[C@H](CC[C@@H]4[C@@]5(C)C[C@@H](CC#Cc6ccccc6C)C(=O)C(C)(C)[C@@H]5CC[C@]43C)[C@@H]12,20.9%,22.3%,58.1%,40%,25.4%,31.4%,28.2%,41.4%,43.6%,42.9%
Nc1ccc(C2=NN(C(=O)c3cc(-c4ccc(Cl)cc4)nc4ccccc34)C(c3ccccc3)C2)cc1 (stereo not given),25.5%,12.2%,40.2%,34.1%,40.1%,26.8%,25.9%,38.9%,42.5%,58.8%
COc1ccc(-c2cc(-c3nnc(SCC(=O)Nc4ccc(/C(C)=N\O)cc4)o3)c3ccccc3n2)cc1,100%,101%,98.3%,90.8%,101%,100%,99.2%,106%,97.7%,114%
C[C@H](Oc1cc(-c2cnn(C3CCNCC3)c2)cnc1N)c1c(Cl)ccc(F)c1Cl,43.2%,12.4%,76.3%,65.6%,37.6%,45.9%,59%,60.2%,8.87% (active),-46.5% (active)
COc1cc2nc3c(=O)n(-c4ccc(C#N)cc4)cnn3c(=O)c2cc1OC,100%,100%,73.9%,97.7%,102%,98.3%,96.1%,95.1%,95.4%,99.8%
C[C@]12CC[C@@H]3c4ccc(O)cc4CC[C@H]3[C@@H]1C[C@H](O)C2,44.4%,94.1%,84.2%,66.2%,63.3%,80%,64.9%,43.6%,63.4%,84.3%
COc1ccc(NC(=O)c2sc3nc(C)c(C(C)=O)cc3c2N)cc1,91.6%,83.5%,88.3%,96.1%,95%,92%,93.8%,92.9%,105%,94.1%
C#C[C@@]1(O)[C@@H](CO)O[C@@H](n2cc(Br)c3c(N)ncnc32)[C@@H]1O,2.93% (active),3.26% (active),-36.2% (active),2.58% (active),-12.4% (active),-2.77% (active),4.89% (active),15.1%,-56.8% (active),58.2%
O=c1c2ccccc2oc2ccc(OCCCCCCN3CCCCCC3)cc12,7.65% (active),8.09% (active),88.7%,58.3%,38.9%,34%,-36.7% (active),-53.4% (active),19.1%,38.5%
C=C1C(=O)O[C@H]2[C@H]1CC/C(COC(=O)/C=C/c1cccnc1)=C\CC[C@@]1(C)O[C@@H]21,3.01% (active),11.1%,72.2%,75.2%,57.7%,57.5%,68.2%,41.1%,30.7%,43.7%
COC(=O)c1ccc(NC(=O)CSc2nc(-c3ccc(F)cc3)nc3ccccc23)cc1,89.3%,91.3%,79.4%,80.2%,63.1%,75.6%,74.3%,93.4%,64.8%,94.7%
C[C@H]1[C@H](C)CC[C@]2(C(=O)OCCOCCOCC[P+](c3ccccc3)(c3ccccc3)c3ccccc3)CC[C@]3(C)C(=CC[C@@H]4[C@@]5(C)CC[C@H](OC(=O)C(Cl)Cl)C(C)(C)[C@@H]5CC[C@]43C)[C@H]12,17.1%,3.81% (active),19.7%,20.4%,11.3%,5.1% (active),-97.7% (active),-23.9% (active),-21.1% (active),30%
COCCOCCOCc1n(Cc2ccc3ccccc3c2)c2ccccc2[n+]1Cc1ccc2ccccc2c1,88.4%,-5.47% (active),-4.1% (active),23%,12.4%,5.49% (active),-91.9% (active),-29.6% (active),-26.6% (active),16.8%
C=C(C)[C@@H]1CC[C@]2(C(=O)OCCCC[P+](c3ccccc3)(c3ccccc3)c3ccccc3)CC[C@]3(C)[C@H](CC[C@@H]4[C@@]5(C)CC[C@H](OC(=O)C(Cl)Cl)C(C)(C)[C@@H]5CC[C@]43C)[C@@H]12,-8.59% (active),3% (active),-46.6% (active),11%,-37.1% (active),-26.2% (active),-99.4% (active),-43.2% (active),-93.7% (active),-63.4% (active)
CNc1cccc2c1C(=O)c1cccc(N)c1C2=O,58.6%,71.2%,71.5%,84.2%,29.6%,40.7%,88%,77.3%,79.1%,96.3%
